In PubChem BioAssay (NCATS) one finds activity change, negative = inhibition, Potency and outcome data, which are given here for four compounds.

Experiment [1] is described as follows: AP1 Signaling Pathway (AID 357; active means well fitted curve in either direction with a large enough effect, not every such curve was filed as active;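 further: ME-180 reporter cells stimulated with EGF at its EC50 level; on the % scale 0 is the no-effect control and ±100 the full control effect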). The note with it: ME-180 (cervical carcinoma) AP-1-bla reporter, EGF-induced, beta-lactamase ratio, 5 h; at 17.2 µM (top of the series) unless noted. The essentials:
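Read-out was the 460nm/530nm emission ratio (excitation 405nm) after CCF4 loading for 2.5 hours at room temperature. Cells carried an AP-1-driven beta-lactamase reporter, were stimulated with EC50 EGF plus compound for 5 hours, and AC50 values came from titrations.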

Experiment [2] deals with Cytochrome P450 1A2 (Homo sapiens) (UniProt P05177). Put plainly: p450-cyp1a2 (AID 410; calls by dose curve; further: potency means the concentration at half of the fitted maximal effect). The gist of the method: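 O-Demethylation of luciferin 6' methyl ether by human CYP1A2 is monitored as luciferase luminescence. Substrate sits at Km (100uM); enzyme is 20nM. Values are scaled to 57 uM furafylline as maximal inhibition.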
Experiment [3] can be described thus: NFAT Signaling Pathway (AID 444; active means well fitted curve in either direction with a large enough effect, not every such curve was filed as active;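 further: carbachol stimulus at about its EC50 of 1 µM final; on the % scale 0 is the no-effect control and ±100 the full control effect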). The note with it: Jurkat NFAT-bla M1, carbachol, beta-lactamase ratio, 5 h; at 17.2 µM (top of the series) unless noted. The gist of the method:
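Jurkat cells carrying an NFAT-driven β-lactamase reporter and co-transfected muscarinic M1 receptor were treated with compound plus carbachol (1 uM final, an EC50 level) for 5 h at 37 °C. CCF4 loading followed for 1 h at RT; 460/530 nm ratio gave %activity.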

The target of experiment [4] is Glucocorticoid receptor (Homo sapiens) (UniProt P04150). Put plainly: GR-GFP Redistribution (AID 450;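 active means compounds whose dose series gives a full or clear partial fitted curve of increased nuclear translocation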; further: potency means the concentration at half of the fitted maximal effect). The note with it: U2OS GR-GFP nuclear translocation, laser cytometry, 2 h.
In experiment [5] the target is Mitogen-activated protein kinase 10 (Mus musculus) (UniProt Q61831). Put plainly: JNK3 AlphaScreen Assay (AID 530; active means well fitted curve in either direction with a large enough effect, not every such curve was filed as active;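 further: kinase came from lysate of stimulated human HepG2 cells; signal reports phosphorylation of biotinylated GST-cJun 1-79 at Ser73 with 10 µM ATP; on the % scale 0 is the no-effect control and ±100 the full control effect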). The essentials: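 Phosphorylation of biotinylated GST-cJun(1-79) at Ser73 is measured by AlphaScreen proximity luminescence. Enzyme is JNK3 in HepG2 lysates activated with interleukin-1beta and tumor necrosis factor alpha; ATP is 10 uM final.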
Experiment [6] has as its target 3',5'-cyclic-AMP phosphodiesterase 4B (Homo sapiens) (UniProt Q07343). Put plainly: qHTS Assay for Inhibitors of PDE-IV (AID 607; active means well fitted activation curve with a large enough effect in the main read-out, with a control signal flat, not every such curve was filed as active; further: % of control where 0% means no effect). The essentials: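 Cell-based read-out of cAMP via a modified cyclic nucleotide-gated channel and membrane potential dye (535/590 nm) in HEK293 cells expressing PDE4 endogenously. Compounds tested up to 22.9 uM final; 100 uM RO 20-1724 reference.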

In experiment [7] the target is Guanine nucleotide-binding protein G(i) subunit alpha-1 (Homo sapiens) (UniProt P63096). Put plainly: qHTS Assay for Inhibitors of RGS12 GoLoco Motif Activity (Green Fluorophore) (AID 879).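 Further: 0% = labeled peptide with Gαi1 and full inhibition = labeled peptide alone without protein; negative values mean loss of peptide binding seen as reduced polarization.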 The gist of the method: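 A drop in FITC polarization marked displacement of the FITC-tagged RGS12 GoLoco peptide (10 nM) from Gαi1 (50 nM). Compounds were incubated 10 min at room temperature in Tris pH 7.5 buffer containing 150 mM NaCl, 0.1 mM GDP and 0.05% NP40; unlabeled peptide titration served as control.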

Experiment [8] in a line: qHTS Assay for Identification of Small Molecule Agonists for Thrombopoietin (TPO) Signaling Pathway (AID 917). Further: on the % scale 0 is the no-effect control and ±100 the full control effect. The gist of the method:
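Stimulation at the TPO EC50 (26 pM final) was used to detect activators. Ba/F3 mouse cells bearing human TPO receptor and a luciferase reporter under the Glycoprotein IIb promoter were exposed to compounds for 24 hrs at 37 C.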

Experiment [9] addresses Muscarinic acetylcholine receptor M1 (Rattus norvegicus) (UniProt P08482). Put plainly: qHTS Assay for Antagonists of Acetylcholine Muscarinic M1 Receptor: Measurement of IP-One Response (AID 944). Further: nearly all actives have a fitted effect of over 75% in size. Further: potency means the concentration at half of the fitted maximal effect. The essentials: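 Antagonist mode with rat M1 receptor transfected into CHO cells. Compound is added first for 10 min, carbachol at its EC80 follows for 30 min, and lysis reagents then allow TR-FRET detection of accumulated IP1.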

In experiment [10] the target is Pyruvate kinase (Leishmania mexicana) (UniProt Q27686). Put plainly: qHTS Validation Assay for Inhibitors of Leishmania Mexicana Pyruvate Kinase (AID 945).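 Further: 0% = DMSO only neutral control wells.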 The essentials:
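The enzyme is a highly purified E451W mutant of LmPYK used at 0.2 nM. It converts 0.5 mM PEP and 0.1 mM ADP over 1 h at room temperature; product ATP is quantified by luciferase luminescence relative to DMSO controls.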

Experiment [11] concerns the target Pyruvate kinase PKM (Homo sapiens) (UniProt P14618). Put plainly: qHTS Assay for Activators of Human Muscle Pyruvate Kinase (AID 954; active means well fitted curve in the direction sought with a large enough effect, not every such curve was filed as active;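 further: 0% = uninhibited enzyme and -100% = no enzyme or full thiadiazolimine inhibition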). The essentials:
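ATP production by PKM2 detected via luciferase luminescence after 1 h room-temperature reaction (0.1 nM enzyme, PEP at Km 0.5 mM, ADP 0.1 mM, pH 7.2 imidazole buffer). Inhibition scaled to no-enzyme control; activation referenced to 0.3 nM enzyme wells.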

Experiment [12] addresses Alpha-galactosidase (Coffea arabica) (UniProt Q42656). Put plainly: Counterscreen for Glucocerebrosidase Inhibitors: qHTS Assay for Coffee Bean alpha-Galactosidase at pH 4.5 (AID 957).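 Further: plate controls were enzyme alone for no effect and no enzyme for full effect.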 The essentials: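 Enzyme is added first (2 nM final), then compounds titrated from 0.7 nM to 77 uM, then 80 uM 4-methylumbelliferyl alpha-D-galactopyranoside; after 20 min at room temperature a pH 10 NaOH/glycine stop precedes fluorescence reading at 365/440 nm.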

The target in experiment [13] is Alpha-galactosidase A (Homo sapiens) (UniProt P06280). Put plainly: Counterscreen for Glucocerebrosidase Inhibitors: qHTS Assay for Human alpha-Galactosidase at pH 4.5 (AID 992). Further: 0% is about no effect. The essentials:
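Fluorogenic 1536-well qHTS at pH 4.5 (citrate, Tween-20): 2 nM enzyme, 80 uM 4-MU-alpha-galactoside, 20 min room temperature, NaOH/glycine stop. Titration 0.7 nM to 77 uM, data normalized to no-enzyme and full-activity controls, Hill-fitted AC50.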

For experiment [14], the target named is alpha-glucosidase (Oryza sativa, rice) (UniProt Q653V4). Put plainly: Counterscreen for Glucocerebrosidase Inhibitors: qHTS Assay for Rice alpha-Glucosidase at pH 5.0 (AID 997).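 Further: 0% = full activity with enzyme and -100% = basal without enzyme.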 The essentials: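 Endpoint fluorogenic assay at pH 5.0: compounds (0.7 nM to 77 uM) titrated against 4 nM rice enzyme and 400 uM 4-MU-alpha-glucoside for 20 min at room temperature; NaOH/glycine stop, read ex 365/em 440 nm, Hill-fitted AC50.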

The target of experiment [15] is Alpha-galactosidase (Coffea arabica) (UniProt Q42656). Put plainly: Counterscreen for Glucocerebrosidase Inhibitors: qHTS Assay for Coffee Bean alpha-Galactosidase at pH 5.9 (AID 998).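 Further: plate controls were uninhibited enzyme for no effect and no-enzyme basal signal for full effect.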 The gist of the method: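 In 50 mM citric acid pH 5.9 with 0.005% Tween-20, coffee bean enzyme hydrolyses 80 uM 4-MU alpha-D-galactopyranoside over 20 min at RT. Activity is normalized to controls; AC50 comes from Hill-modelled concentration-response data.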

Experiment [16] is described as follows: Stat Signaling Pathway (AID 446; active means well fitted curve in either direction with a large enough effect, not every such curve was filed as active). The essentials:
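FRET read-out (405 nm excitation, 460/530 nm emission) of a beta-lactamase reporter under a STAT-inducible element in ME-180 cervical carcinoma cells. Cells with compound receive 40 pM IL-6 for 5 h. Values are normalised to AC90 stimulation and AC90 JAK-inhibitor controls.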

The target in experiment [17] is Glucocorticoid receptor (Homo sapiens) (UniProt P04150). Put plainly: GR-EFC Redistribution (AID 451; calls by dose curve; further: potency means the concentration at half of the fitted maximal effect). The note with it: CHO-K1 GR-EFC translocation, beta-gal luminescence, 2 h. The gist of the method: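 CHO-K1 cells stably expressing nuclear-localized β-gal enzyme acceptor and GR fused C-terminally to the enzyme donor fragment; ligand-driven nuclear translocation restores β-gal by complementation. Compounds titrated up to 46 uM final, 2 h at 37 °C; luminescence read.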

Experiment [18] concerns the target Muscarinic acetylcholine receptor M1 (Rattus norvegicus) (UniProt P08482). Put plainly: qHTS Assay for Antagonists of Acetylcholine Muscarinic M1 Receptor: Kinetic Measurement of Intracellular Calcium Response (AID 943). Further: potency means the concentration at half of the fitted maximal effect; nearly all actives have a fitted effect of over 75% in size. The essentials:
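Antagonism is measured as inhibition of the carbachol-evoked calcium rise in CHO cells transfected with rat M1. Cells are dye-loaded, exposed to compound for 10 min, then stimulated with 100 nM carbachol (EC80).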

A number with no mark means an inactive call. Records with an inconclusive call do not appear. Calls of active or inactive are those of the source. Unless noted, the call rests on the fitted dose curve; in most records, active means well fitted curve in the direction sought with a large enough effect; inconclusive means small, poorly fitted or top-dose-only effect, or another doubt; inactive means no such curve, though single readings can be large; an effect the other way counts as inactive or inconclusive.

Chain of 3',5'-cyclic-AMP phosphodiesterase 4B (Homo sapiens) (Q07343 whole entry, looked up): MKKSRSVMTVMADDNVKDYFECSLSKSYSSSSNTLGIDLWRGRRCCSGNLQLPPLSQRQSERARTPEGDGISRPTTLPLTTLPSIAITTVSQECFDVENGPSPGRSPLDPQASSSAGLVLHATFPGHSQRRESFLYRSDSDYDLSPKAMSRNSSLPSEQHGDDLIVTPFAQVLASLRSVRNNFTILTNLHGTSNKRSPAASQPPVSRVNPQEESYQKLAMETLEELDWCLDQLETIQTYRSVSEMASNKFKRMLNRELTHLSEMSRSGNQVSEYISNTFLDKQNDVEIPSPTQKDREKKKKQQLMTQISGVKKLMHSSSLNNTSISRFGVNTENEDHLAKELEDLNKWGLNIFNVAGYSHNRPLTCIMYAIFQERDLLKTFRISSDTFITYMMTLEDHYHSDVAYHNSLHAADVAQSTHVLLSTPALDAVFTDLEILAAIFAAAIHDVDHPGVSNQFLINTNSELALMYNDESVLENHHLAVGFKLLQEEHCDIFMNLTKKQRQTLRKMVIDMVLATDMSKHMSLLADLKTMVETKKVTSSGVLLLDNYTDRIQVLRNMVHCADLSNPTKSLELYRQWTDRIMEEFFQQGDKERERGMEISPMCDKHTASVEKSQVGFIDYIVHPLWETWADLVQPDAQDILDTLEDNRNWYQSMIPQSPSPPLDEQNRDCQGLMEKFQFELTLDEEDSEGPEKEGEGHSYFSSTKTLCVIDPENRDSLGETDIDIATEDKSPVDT
Chain of Alpha-galactosidase (Coffea arabica) (Q42656 whole entry, looked up): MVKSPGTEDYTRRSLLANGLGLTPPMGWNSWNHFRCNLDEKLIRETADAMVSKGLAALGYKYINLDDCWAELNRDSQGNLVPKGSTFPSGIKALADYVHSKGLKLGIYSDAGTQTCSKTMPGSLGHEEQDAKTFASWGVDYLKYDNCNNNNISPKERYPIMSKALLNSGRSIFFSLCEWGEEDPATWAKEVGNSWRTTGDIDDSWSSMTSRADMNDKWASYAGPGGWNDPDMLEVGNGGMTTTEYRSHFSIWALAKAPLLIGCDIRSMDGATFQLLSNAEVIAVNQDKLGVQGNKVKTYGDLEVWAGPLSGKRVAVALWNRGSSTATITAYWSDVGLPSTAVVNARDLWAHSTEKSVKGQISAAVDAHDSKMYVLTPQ
Chain of Glucocorticoid receptor (Homo sapiens) (P04150 whole entry, looked up, the tested form may be a part): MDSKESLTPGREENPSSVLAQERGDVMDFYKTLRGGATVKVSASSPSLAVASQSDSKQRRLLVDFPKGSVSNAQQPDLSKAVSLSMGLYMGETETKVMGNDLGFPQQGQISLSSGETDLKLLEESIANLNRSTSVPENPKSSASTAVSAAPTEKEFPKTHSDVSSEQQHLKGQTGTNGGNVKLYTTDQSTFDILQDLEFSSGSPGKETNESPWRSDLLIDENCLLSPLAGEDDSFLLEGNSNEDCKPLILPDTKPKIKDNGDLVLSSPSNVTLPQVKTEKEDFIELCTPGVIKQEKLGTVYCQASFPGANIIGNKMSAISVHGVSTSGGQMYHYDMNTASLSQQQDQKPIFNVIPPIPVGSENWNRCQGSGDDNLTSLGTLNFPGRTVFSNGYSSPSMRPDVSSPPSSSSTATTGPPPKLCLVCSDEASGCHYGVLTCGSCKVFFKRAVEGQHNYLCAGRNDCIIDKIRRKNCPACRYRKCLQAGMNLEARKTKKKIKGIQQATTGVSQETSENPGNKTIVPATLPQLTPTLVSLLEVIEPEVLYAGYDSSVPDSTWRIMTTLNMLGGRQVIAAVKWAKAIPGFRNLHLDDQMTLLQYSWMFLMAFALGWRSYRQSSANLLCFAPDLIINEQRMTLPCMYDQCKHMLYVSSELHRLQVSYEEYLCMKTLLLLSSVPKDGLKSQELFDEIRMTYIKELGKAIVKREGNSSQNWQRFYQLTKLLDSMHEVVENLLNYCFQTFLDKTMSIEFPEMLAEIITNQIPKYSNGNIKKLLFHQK
Chain of Cytochrome P450 1A2 (Homo sapiens) (P05177 whole entry, looked up): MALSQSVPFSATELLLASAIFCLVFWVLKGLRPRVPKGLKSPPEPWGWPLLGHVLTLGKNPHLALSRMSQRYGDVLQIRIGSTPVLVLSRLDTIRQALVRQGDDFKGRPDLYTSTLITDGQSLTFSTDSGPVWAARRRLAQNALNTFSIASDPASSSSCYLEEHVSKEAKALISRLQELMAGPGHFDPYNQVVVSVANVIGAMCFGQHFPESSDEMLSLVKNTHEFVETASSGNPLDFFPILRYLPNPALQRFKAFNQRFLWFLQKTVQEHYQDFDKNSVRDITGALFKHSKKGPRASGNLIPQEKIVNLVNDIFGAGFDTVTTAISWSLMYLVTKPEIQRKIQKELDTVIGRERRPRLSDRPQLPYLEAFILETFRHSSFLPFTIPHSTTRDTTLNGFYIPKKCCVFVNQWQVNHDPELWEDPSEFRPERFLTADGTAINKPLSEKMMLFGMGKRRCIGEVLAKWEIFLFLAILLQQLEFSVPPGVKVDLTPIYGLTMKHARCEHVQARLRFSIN
Chain of Muscarinic acetylcholine receptor M1 (Rattus norvegicus) (P08482 whole entry, looked up): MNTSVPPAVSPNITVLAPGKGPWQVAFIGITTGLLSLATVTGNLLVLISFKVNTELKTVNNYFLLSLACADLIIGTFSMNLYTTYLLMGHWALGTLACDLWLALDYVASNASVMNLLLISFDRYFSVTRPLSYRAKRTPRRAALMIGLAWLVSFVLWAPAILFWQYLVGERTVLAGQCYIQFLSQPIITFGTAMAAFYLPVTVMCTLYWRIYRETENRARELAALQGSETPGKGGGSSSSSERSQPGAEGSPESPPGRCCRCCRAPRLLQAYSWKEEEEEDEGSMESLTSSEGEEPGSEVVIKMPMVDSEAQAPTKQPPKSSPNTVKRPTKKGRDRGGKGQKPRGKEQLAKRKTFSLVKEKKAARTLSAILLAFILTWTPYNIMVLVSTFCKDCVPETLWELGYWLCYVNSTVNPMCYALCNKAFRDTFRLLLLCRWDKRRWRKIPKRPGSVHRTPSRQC
Chain of Guanine nucleotide-binding protein G(i) subunit alpha-1 (Homo sapiens) (P63096 whole entry, looked up): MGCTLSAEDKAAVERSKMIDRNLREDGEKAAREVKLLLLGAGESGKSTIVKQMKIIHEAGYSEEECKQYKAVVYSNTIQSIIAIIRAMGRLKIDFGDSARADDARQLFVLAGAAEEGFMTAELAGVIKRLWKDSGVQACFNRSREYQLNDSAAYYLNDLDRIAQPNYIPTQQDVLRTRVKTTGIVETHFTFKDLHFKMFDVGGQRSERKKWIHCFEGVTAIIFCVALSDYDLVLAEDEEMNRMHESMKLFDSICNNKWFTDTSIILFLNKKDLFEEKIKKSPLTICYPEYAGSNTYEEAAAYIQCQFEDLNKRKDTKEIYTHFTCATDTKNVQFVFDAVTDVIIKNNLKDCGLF
Chain of Pyruvate kinase PKM (Homo sapiens) (P14618 whole entry, looked up): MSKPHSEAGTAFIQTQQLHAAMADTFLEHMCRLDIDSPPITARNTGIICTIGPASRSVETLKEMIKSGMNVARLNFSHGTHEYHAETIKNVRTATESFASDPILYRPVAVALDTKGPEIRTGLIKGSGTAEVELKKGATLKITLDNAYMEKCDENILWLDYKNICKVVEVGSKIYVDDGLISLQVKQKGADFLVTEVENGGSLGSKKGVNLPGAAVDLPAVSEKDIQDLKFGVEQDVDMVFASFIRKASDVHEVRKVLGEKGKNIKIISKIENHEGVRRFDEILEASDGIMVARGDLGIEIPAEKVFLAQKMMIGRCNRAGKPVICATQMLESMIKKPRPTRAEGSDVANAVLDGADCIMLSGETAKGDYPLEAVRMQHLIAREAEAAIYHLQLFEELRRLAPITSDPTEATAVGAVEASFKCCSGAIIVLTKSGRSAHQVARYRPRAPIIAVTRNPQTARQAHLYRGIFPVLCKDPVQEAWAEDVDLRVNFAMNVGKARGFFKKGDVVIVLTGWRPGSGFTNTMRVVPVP
Chain of Pyruvate kinase (Leishmania mexicana) (Q27686 2-499 E452W): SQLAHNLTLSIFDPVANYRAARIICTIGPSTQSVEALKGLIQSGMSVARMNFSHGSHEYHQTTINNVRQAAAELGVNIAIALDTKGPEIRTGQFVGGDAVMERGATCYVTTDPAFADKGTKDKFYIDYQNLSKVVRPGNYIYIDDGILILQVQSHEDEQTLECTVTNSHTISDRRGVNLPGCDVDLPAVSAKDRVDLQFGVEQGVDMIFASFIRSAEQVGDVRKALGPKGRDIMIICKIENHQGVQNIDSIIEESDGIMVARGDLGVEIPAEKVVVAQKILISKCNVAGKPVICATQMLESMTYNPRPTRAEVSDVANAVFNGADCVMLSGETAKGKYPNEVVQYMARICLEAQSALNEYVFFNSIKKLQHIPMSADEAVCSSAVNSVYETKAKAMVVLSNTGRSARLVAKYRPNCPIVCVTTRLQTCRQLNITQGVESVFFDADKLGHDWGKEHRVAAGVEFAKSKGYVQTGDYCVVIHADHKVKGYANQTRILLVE
Chain of Alpha-galactosidase A (Homo sapiens) (P06280 whole entry, looked up): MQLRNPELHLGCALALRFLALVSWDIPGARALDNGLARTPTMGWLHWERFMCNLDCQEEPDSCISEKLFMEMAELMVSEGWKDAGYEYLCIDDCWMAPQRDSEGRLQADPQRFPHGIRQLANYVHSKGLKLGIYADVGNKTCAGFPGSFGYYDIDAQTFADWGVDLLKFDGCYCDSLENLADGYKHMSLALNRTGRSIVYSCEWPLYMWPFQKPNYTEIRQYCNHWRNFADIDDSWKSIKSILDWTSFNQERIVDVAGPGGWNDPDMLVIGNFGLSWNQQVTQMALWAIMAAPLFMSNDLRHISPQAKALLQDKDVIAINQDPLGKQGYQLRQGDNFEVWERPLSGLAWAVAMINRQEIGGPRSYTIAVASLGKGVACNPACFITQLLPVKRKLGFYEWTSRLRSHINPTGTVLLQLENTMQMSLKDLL

For the compound `C[C@H](N)c1cccc(Cl)c1Cl`, the activity change, negative = inhibition is 19.1% [at 38 µM] in [1] and 7.99% [at 38 µM] in [3]. Besides, the Potency in [2] is 1.26 µM (active); in [4], above 46 µM. Moreover, the compound was classed as inactive in [5], in experiment [6], in [8], in [11], in [12] and in [13]. For the same compound, the compound was classed as inactive in experiment [14] and in experiment [15]. For the same compound, the Potency result in experiment [7], in [9] and in experiment [10] was “inactive” each time.

For the compound `NCC[Se][Se]CCN`, the activity change, negative = inhibition in experiment [1] was 19.7% [at 7.69 µM]; in experiment [5] it was -20.9% [at 11.4 µM]. The figures for the Potency in experiment [2] and in experiment [4] were 3.16 µM (active) and above 46 µM, respectively. The result in experiment [16] and in experiment [6] was inactive.

In the case of `CCCC[N+]1(C)[C@@H]2CC(OC(=O)[C@@H](CO)c3ccccc3)C[C@H]1[C@H]1O[C@H]12` (stereo not given in full), the activity change, negative = inhibition in experiment [1] was 5.93% [at 38 µM]. For the same compound, the Potency result in experiment [2], in experiment [7] and in experiment [10] was “inactive” in each case. Also, the result in experiment [16], in experiment [5], in experiment [6], in experiment [8], in experiment [11] and in experiment [13] was inactive. Besides, the compound was called inactive in experiment [14] and in experiment [15]. Further, the Potency in [4] was above 46 µM; in [17], above 46 µM; in experiment [18], 0.141 µM (active); in experiment [9], 0.562 µM (active).

Turning to `CCOc1ccc(-n2c(O)c(C=NCCN3CCNCC3)c(=O)[nH]c2=O)cc1`, the activity change, negative = inhibition in experiment [1] was 9.57%; in experiment [3], 0.77%. The call in experiment [16] was inactive.
